Screening data from PubChem.
MARV entry inh = blocks Marburg virus binding to or entry into cells; Marburg virus pseudotyped entry inhibition, cell reporter; Potency, µM (titrated, usually from 37.8 µM), for the others: top-dose activity change, negative = inhibition, usual class: inhibitors; 300,000 compounds, 1.8% hits; AID 540276; calls by dose curve; tested in HEK293 cells; also: potency is read from the fitted curve at half-maximal effect; % is scaled to controls: 0 for no effect and ±100 for the full control effect
Cycloheximide cs = affects cycloheximide protein synthesis inhibition readout, counter-screen; cell reporter, cycloheximide protein synthesis inhibition counterscreen; max response, %; 300,000 compounds, 12% hits; AID 2314; in the data active = max response mostly above about 13%, no sharp cut-off; inactive = mostly below about 14%; also: read at 38.3 µM for the half of the compounds with a filed dose; 0% is about no effect
Shiga toxin inh = inhibitors of Shiga toxin in Vero cells; 290,000 compounds, 9.2% hits; inhibition, % at 38.7 µM; Vero cells, Shiga toxin protein synthesis inhibition reporter; AID 2315; in the data active = inhibition mostly above about 28%, no sharp cut-off; inactive = mostly below about 43%; also: 0% is about no effect
FMDV inh = foot and mouth disease virus antiviral activity | FMDV antiviral cell-based qHTS | Potency, µM (doses to about 57.9 µM), without a hit: at the top dose activity change, negative = inhibition, hits mostly inhibitors | 410,000 compounds, 1.2% hits | AID 1159524; calls by dose curve; tested in HEK293T cells; also: read-out not given here; potency is read from the fitted curve at half-maximal effect; % is scaled to controls: 0 for no effect and ±100 for the full control effect; nearly all actives have a fitted effect of over 45% in size
HCV inhibitor = HCV inhibition; Huh7.5.1 HCVcc-Cre infection, luciferase reporter, 44 h; Potency, µM (series often up to 41.8 µM), inactives show at the top dose activity change, negative = inhibition, actives largely listed as inhibitors; 340,000 compounds, 3.4% hits; active = well fitted inhibition curve with a large enough effect; inconclusive = small, poorly fitted or top-dose-only effect, or another doubt; inactive = no such curve, though single readings can be large or run the other way; also: potency is read from the fitted curve at half-maximal effect; % is scaled to controls: 0 for no effect and ±100 for the full control effect
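Whole-lifecycle infectious HCVcc-Cre system; cells 1,000/well, compound then virus (~0.5 moi) added 4 h after plating, 44 h culture. Luciferase read 15 sec following 15 min substrate incubation, room temp.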
Lassa entry inh = blocks Lassa virus binding to or entry into cells; Lassa virus pseudotype entry inhibition, cell reporter; Potency, µM (doses to about 37.9 µM), for the others: top-dose activity change, negative = inhibition, most hits filed as inhibitors; 300,000 compounds, 1.2% hits; AID 540256; calls by dose curve; tested in HEK293 cells; also: potency is read from the fitted curve at half-maximal effect; % is scaled to controls: 0 for no effect and ±100 for the full control effect; nearly all actives have a fitted effect of over 50% in size
* hit, by the source's call; ? = inconclusive; . = no result shown; [ ] = remark or other dose. In the library only some 13% were active in any assay of this set; here they are far more common.

SMILES	MARV entry inh	Cycloheximide cs	Shiga toxin inh	FMDV inh	HCV inhibitor	Lassa entry inh
COc1ccc(C2CC(c3ccccc3)=NN2c2ccc(S(N)(=O)=O)cc2)cc1OC (stereo unspecified)	?	7.2	-10.9	0.0%	-29.3%	11.2µM*
CC(=O)Nc1cccc(C(=O)OCC(=O)N2CCN(C(=O)COC(=O)c3cccc(NC(C)=O)c3)CC2)c1	?	.	.	-2.6%	-15.1%	7.6%
CCCCOc1ccccc1NC(=O)C=C(C)C	14.0%	-3.5	-8.6	5.8%	?	-0.1%
COCCn1c(C)cc(C(=O)COC(=O)c2cc3c(s2)CCC3)c1C	20.8%[46.1 µM]	30.3*	94.8*	51.2%	13.2%	11.5%
O=C1CCC(O)CCN1CCSc1ccccc1 (stereo unspecified)	.	33.6*	50.2*	54.3%	4.3%	.
Cn1cccc1/C=C1\SC(=Nc2cccc(O)c2)NC1=O	.	40.3*	99.6*	0.3%	-2.8%	.
O=C(c1ccc2c(c1)OCCCO2)c1cccs1	21.7%	31.1*	43.6*	30.6%	-7.5%	?
CC1CCN(S(=O)(=O)c2ccccc2)CC1	4.7%[46.1 µM]	7.2	1.7	-1.7%	?	0.3%[46.1 µM]
CCCCCCN1C(=O)C(O)=C(C(C)=O)C1c1ccccc1[N+](=O)[O-] (stereo unspecified)	18.5%[46.1 µM]	3.1	23.2	-20.5%	2.5%	-6.4%
O=C(CN1CCN(S(=O)(=O)c2ccccc2[N+](=O)[O-])CC1)NC(=O)NCc1ccco1	.	3.4	7.1	-6.4%	-9.2%	.
Cc1cccc(NC(=O)C2COc3ccccc3O2)n1 (stereo unspecified)	.	47.3*	54.9*	35.4%	-2.4%	.
CCOCCCNC(=O)c1ccc2c(c1)ncn2-c1ccc(C)cc1C	-2.7%[46.1 µM]	-3.3	-2.7	-15.4%	-2.9%	?
Cc1cc(C(=O)N/N=C/c2cccc3ccccc23)c(C)o1	7.94µM*	29.5*	41.5	38.6%	-20.0%	-0.5%[46.1 µM]
CCCCNC(=O)c1cc(-c2ccc3c(c2)OCO3)on1	-11.9%[46.1 µM]	37.6*	57.0*	15.3%	12.0%	?
CC(C(c1ccc2c(c1)OCO2)c1c(N)n(C)c(=O)n(C)c1=O)[N+](=O)[O-] (stereo unspecified)	.	.	.	-15.0%	-3.4%	.
COc1ccc(NC(=O)c2cc(-c3ccncc3)nc3ccc(Br)cc23)cc1OC	?	-1.5	30.0	-19.4%	12.6µM*	-17.2%[46.1 µM]
COc1ccc2c(c1)C(C)=CC(C)(C)N2S(=O)(=O)c1ccc(C)cc1	?	-1.2	23.5	?	-20.0%	?
Nc1c(C(=O)Nc2nccs2)sc2nc(-c3cccs3)cc(C(F)(F)F)c12	-22.5%	2.9	-3.4	-11.8%	-10.6%	-6.7%
CN(CC(=O)Nc1ccc2c(c1)OCO2)S(=O)(=O)c1cccs1	?	46.5*	67.3*	38.7%	-3.5%	-5.5%
COc1cc(NC(=S)NC(=O)c2ccco2)ccc1NC(=O)C(C)C	24.3%[46.1 µM]	14.4	37.2	44.3%	-21.9%	?
COc1cccc(OC)c1OCCCCCCN1CCN(C)CC1	.	-3.4	-11.3	-13.4%	-17.7%	.
COc1ccc(-n2c3c(cc(C(=O)N4CCC(C)CC4)c2=O)C(=O)CC(C)(C)C3)cc1	.	3.1	-7.3	-16.5%	6.8%	.
COc1ccc(-c2c(O)c3c(OC)c4c(cc3oc2=O)OC(C)(C)C=C4)cc1	.	.	.	12.4%	.	.
COC(=O)c1cccc(Nc2cc(C)nc(-c3ccccc3O)n2)c1	?	-0.9	14.1	-15.8%	0.794µM*	-21.9%
COc1cccc2cc(CC(=O)c3ccccc3)c(=O)oc12	.	18.3	44.4*	0.0%	0.5%	.
SMILES	MARV entry inh	Cycloheximide cs	Shiga toxin inh	FMDV inh	HCV inhibitor	Lassa entry inh
CC(=O)c1ccc(C#CC(C)(C)O)s1	1.1%[46.1 µM]	12.7	-0.5	-3.2%	7.1%	?
NC1=NCC(O)=C1c1nc2ccccc2[nH]1	7.0%	1.3	14.5	-3.4%	-3.2%	8.1%
CCc1ccc(N2C(=O)C3C(C2=O)N2CCCN2C3c2ccccc2)cc1 (stereo unspecified)	?	-1.9	3.9	-2.2%	-10.7%	14.2%
O=C(c1cccc(C(F)(F)F)c1)C1CCCN(C(=O)CCCn2cncn2)C1 (stereo unspecified)	-16.5%[46.1 µM]	10.5*	14.6	22.2%	2.8%	-1.3%
CCCCCCCCCCCCCCCC(=O)OC[C@H](COP(=O)([O-])OCC[N+](C)(C)C)OC(C)=O	.	.	.	-1.3%[6.7 µM]	.	.
Cc1ccc(NC(=O)CSCc2cc(=O)c3ccccc3[nH]2)c(C)c1	.	.	.	-25.6%	.	7.8%[46.1 µM]
Cc1occc1C(=O)Nc1sccc1C(N)=O	15.0%[46.1 µM]	38.1*	34.7	10.0%	-14.4%	-1.8%[46.1 µM]
COc1cc(/C=C2/C(=N)N3N=C(CC(=O)N4CCOCC4)SC3=NC2=O)ccc1OCc1ccccc1	.	20.6*	35.2*	-3.8%	6.7%	.
Cc1ccc(-c2cn3nc(-c4ccccc4)c(-c4ccccc4)nc3n2)cc1	?	15.5*	45.1	6.2%	-17.9%	?
